The structures appear in SMILES notation. Records with an inconclusive call do not appear. Values without a mark were called inactive. The source made the active and inactive calls. The call rests on the fitted dose curve; in most records, active means well fitted cell-killing curve with a large enough effect in the repeat runs; inconclusive means weak or mixed curves, or effect the other way; inactive means flat fitted curve, though single readings scatter.
On the % scale 0 is the no-effect control and ±100 the full control effect.

The assay in a line: qHTS assay to identify small molecule that activate the aryl hydrocarbon receptor (AhR) signaling pathway - cell viability counter screen (AID 743086).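 Further: HepG2 liver cells carrying the AhR DRE luciferase reporter; nearly all actives have a fitted effect of over 45% in size.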 The settings on record: HepG2-AhR-luc viability, CellTiter-Fluor, 24 h; series mostly up to 70.3 µM; viability change, negative = cytotoxic: at the top concentration. From the text:
U.S. Tox21 Program National Center for Advancing Translational Sciences [NCATS] NIH Chemical Genomics Center [NCGC] U.S. Environmental Protection Agency [EPA] National Institutes of Environmental Health Sciences [NIEHS] National Toxicology Program [NTP] U.S. Food and Drug Administration [FDA] Tox21 Assay overview: The Aryl hydrocarbon Receptor (AhR), a member of the family of basic helix-loop-helix transcription factors, is crucial to adaptive responses to environmental changes. AhR mediates cellular responses to environmental pollutants such as aromatic hydrocarbons through induction of phase I and II enzymes but also interacts with other nuclear receptor signaling pathways A cell based HepG2-AhR-luc assay (HG2L7.5c1 cell line, developed by Dr. Michael S. Denison, University of California at Davis) was used to assess the activation of AhR. HepG2 (human hepatocellular carcinoma) cells were stably transfected with an Ah receptor-responsive firefly luciferase reporter gene plasmid containing 20 dioxin responsive elements and luciferase reporter gene. Increased luciferase activity can be used to identify the compounds that induce AhR activation. The cytotoxicity of the compounds screened against the HepG2-AhR-luc cell line was tested in parallel by measuring the cell viability using CellTiter-Fluor assay in the same wells.
Tox21 Assay Protocol Summary: 4000 cells in 5 uL/well were dispensed into white wall/solid bottom 1536-well plates using a Multidrop Combi (Thermo Fisher Scientific Inc., Waltham, MA) dispenser. After the assay plates were incubated at 37C for 5 h, 23 nL of compound or DMSO vehicle was transferred to the assay plates by a pintool station (Kalypsys, San Diego, CA). The plates were incubated at 37C for 24 hr. For cell viability measurement, 1 ul/well of CellTiter-Fluor reagent (Promega, Madison, WI) was added into the assay plates using a Flying Reagent Dispenser (FRD) (Aurora Discovery, CA),and then the assay plates were incubated at 37C for 30 min. The fluorescence intensity in the plates was measured using a ViewLux plate reader (PerkinElmer, Shelton, CT), followed by the addition of 4 uL of ONE-Glo Luciferase Assay reagent (Promega) using an FRD (Aurora Discovery). After the assay plates were incubated at room temperature for 30 min, luminescence intensity was measured using a ViewLux plate reader (Perkin Elmer).
Background: Quantitative high-throughput screening tests each substance at several concentrations.
With `O=C(O)C1C(C(=O)O)C2(Cl)C(Cl)=C(Cl)C1(Cl)C2(Cl)Cl` (stereo not given), the call was inactive.

Consider `Nc1cccc(Cl)c1`, for which the outcome was inactive.

Consider `Cc1cccc(N)c1C`, for which the compound was classed as inactive.

In the case of `Nc1cc(Cl)cc(Cl)c1`, the outcome was inactive.

With `ClCCOCCCl`, the compound was classed as inactive.

For the compound `OCCCCO`, the outcome was inactive.

In the case of `Cc1cccc(C)c1NC(=O)CN1CCCC1=O`, the result was inactive.

Turning to `CSc1nnc(C(C)(C)C)c(=O)n1N`, the compound was classed as inactive.

For the compound `C[C@]12CC[C@H](O)CC1=CC[C@@H]1[C@@H]2CC[C@]2(C)C(=O)CC[C@@H]12`, the compound was called inactive.

For the compound `Cc1ccc(O)c(C)c1`, the compound was classed as inactive.

As to `COc1cc(-c2ccc(N)c(OC)c2)ccc1N`, the result was inactive.

Regarding `COS(=O)(=O)OC`, the compound was classed as inactive.

For `O=C(O)C(Br)Br`, the compound was classed as inactive.

As to `O=C(O)Cc1ccccc1`, the outcome was inactive.

Take `Nc1ncc([N+](=O)[O-])s1`: the “viability change, negative = cytotoxic” value was 2.09%.

As to `O=C(O)COc1ccccc1`, the compound was classed as inactive.

On to `CNC(=O)O/N=C/C(C)(C)SC`, for which the compound was classed as inactive.

In the case of `ClC(Cl)c1ccccc1`, the compound was called inactive.

As to `C[C@H]1C(=O)O[C@@H]2CCN3CC=C(COC(=O)[C@](C)(O)[C@]1(C)O)[C@H]23`, the outcome was inactive.

Consider `O=C(O)c1cc(Oc2ccc(C(F)(F)F)cc2Cl)ccc1[N+](=O)[O-]`, for which the compound was called inactive.

Regarding `CCOC(=O)CC(SP(=O)(OC)OC)C(=O)OCC` (stereo not given), the compound was classed as inactive.

`CC(=O)C1CCOC1=O` (stereo not given): the “viability change, negative = cytotoxic” value was 12.3% [at 95 µM].

With `Cc1cccc(C)c1N`, the compound was classed as inactive.

On to `Oc1ccc(Cl)cc1`, for which the call was inactive.

Turning to `NNc1ccccc1`, the compound was called inactive.

On to `CCCOC(=O)c1ccccc1C(=O)OCCC`, for which the compound was called inactive.

As to `C=C(C)C(=O)OCC(CC)CCCC` (stereo not given), the outcome was inactive.

As for `[N-]=[N+]=CC(=O)OC[C@H](N)C(=O)O`, the compound was classed as inactive.

In the case of `CCOP(=S)(OCC)Oc1ccc([N+](=O)[O-])cc1`, the result was inactive.

As for `Oc1c(Br)cc(Br)cc1Br`, the call was inactive.

Take `CCCCC(CC)C(=O)Cl` (stereo not given): the result was inactive.

With `O=[N+]([O-])c1ccc(Cl)cc1`, the call was inactive.

Turning to `C=CC(=O)OCC(CC)CCCC` (stereo not given), the outcome was inactive.

Take `Cc1ccc(N=C=O)cc1N=C=O`: the compound was classed as inactive.

Take `C/C=C/c1ccc2c(c1)OCO2`: the outcome was inactive.

Take `Nc1nc(N)nc(NC2CC2)n1`: the compound was called inactive.

Take `CNC(=O)O/N=C/C(C)(C)S(C)(=O)=O`: the compound was classed as inactive.

Turning to `CN(C)C(=O)C(c1ccccc1)c1ccccc1`, the compound was classed as inactive.

Consider `O=S(=O)(O)OOS(=O)(=O)O`, for which the outcome was inactive.

Consider `C=CCN=C=S`, for which the compound was classed as inactive.

The values are drawn from PubChem BioAssay (Tox21).
